The full list was thinned out, with hits kept by preference.
DT40 TDP1 no CPT – qHTS for Inhibitors of human tyrosyl-DNA phosphodiesterase 1 (TDP1): qHTS in cells in absence of CPT; DT40 Tdp1-/- hTDP1 cells, no CPT, ATP luminescence, 48 h; Potency, µM (series often up to 46.2 µM), inactives show top-dose activity change, negative = growth inhibition, usual class: inhibitors; 15% of 420,000 active; AID 686978, 2013; further: potency means the concentration at half of the fitted maximal effect; nearly all actives have a fitted effect of over 55% in size
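Seeded 400 DT40-hTDP1 cells/well (vehicle DMSO, no 20 nM CPT); pinned compounds; ≥48 hr at 37 °C; CellTiter-Glo luminescence as viability measure.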
HT1080 IDH1KD tx – toxicity to HT-1080 IDH1 knockdown cells (counter line). 2% of 360,000 active. Potency, µM (highest dose often 46.1 µM), for inactives: at the top dose activity, negative = toxicity, most hits filed as cytotoxic. AID 686971. HT-1080 IDH1 knockdown viability, ATP luminescence, 48 h;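 further: potency means the concentration at half of the fitted maximal effect; 0% = DMSO wells and -100% = cell-free medium wells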
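Knockdown cells (IDH1KD HT-1080) received compounds 2 h after plating at 750 cells/well and were kept 48 h at 37 °C in 5% FBS RPMI. A CellTiter-Glo luminescence read gave % activity for curve fitting.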
HT1080-NT tox – kills 2HG-producing HT-1080-NT fibrosarcoma cells; Potency, µM (top dose mostly 46.1 µM), for inactives: at the top dose activity, negative = less viability, hits mostly cytotoxic; AID 686970; 1.6% of 360,000 active; HT-1080-NT fibrosarcoma viability, CellTiter-Glo ATP luminescence, 48 h;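 further: NT is the 2HG producing partner of a matched IDH1 knockdown line; potency means the concentration at half of the fitted maximal effect; 0% = DMSO-treated cells and -100% = media-only wells without cells; nearly all actives have a fitted effect of over 55% in size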
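Viability of the 2HG-overproducing fibrosarcoma line after 48 hours of compound exposure at 37 degrees C was determined by luminescence with CellTiter-Glo, and concentration-effect curves were then fitted and categorized.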
ALOX12 inh – ALOX12 (human) lipoxygenase inhibition | purified 12hLO, xylenol orange hydroperoxide absorbance | Potency, µM (titrated, usually from 108 µM), for the others: top-dose activity change, negative = inhibition, most hits filed as inhibitors | 1.1% of 580,000 active | AID 1671190; further: potency means the concentration at half of the fitted maximal effect
Target sequence (P18054 whole entry, looked up): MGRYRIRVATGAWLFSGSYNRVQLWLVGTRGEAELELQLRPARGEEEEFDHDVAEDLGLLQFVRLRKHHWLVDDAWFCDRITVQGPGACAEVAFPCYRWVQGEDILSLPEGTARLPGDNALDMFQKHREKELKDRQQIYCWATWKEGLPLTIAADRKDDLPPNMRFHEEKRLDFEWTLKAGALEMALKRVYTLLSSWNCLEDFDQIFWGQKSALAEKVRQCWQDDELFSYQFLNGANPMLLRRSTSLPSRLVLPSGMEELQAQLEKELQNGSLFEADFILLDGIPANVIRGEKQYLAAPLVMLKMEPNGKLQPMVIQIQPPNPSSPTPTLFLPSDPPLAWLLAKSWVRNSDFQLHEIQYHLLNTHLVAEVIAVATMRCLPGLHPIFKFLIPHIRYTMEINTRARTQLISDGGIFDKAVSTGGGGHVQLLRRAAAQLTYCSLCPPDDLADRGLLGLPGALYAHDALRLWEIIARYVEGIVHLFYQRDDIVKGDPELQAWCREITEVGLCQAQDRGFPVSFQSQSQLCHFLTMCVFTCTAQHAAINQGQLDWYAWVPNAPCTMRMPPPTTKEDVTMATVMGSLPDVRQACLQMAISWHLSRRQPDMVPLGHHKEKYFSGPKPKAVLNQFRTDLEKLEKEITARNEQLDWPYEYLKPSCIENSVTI
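Purified human 12hLO at 150 nM in 25 mM Hepes, 0.01% Triton X-100, pH 7.0, preincubated 15 min at room temperature with compound. Reaction started with 40 uM arachidonic acid, 30 min at room temperature. Hydroperoxide measured by Fe-xylenol orange, 573/405 nm absorbance ratio.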
IL-1B inflam inh – blocks inflammasome-driven IL-1 beta release. THP-1 LPS/ATP IL-1B secretion, AlphaLISA, 16 h; hits give low values. activity change, % at 57.5 µM. 4.7% of 360,000 active; in the data active means activity change below about -50%; inconclusive means mostly about -30% to -49%
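Secreted IL-1B measured by AlphaLISA bead assay after 16 h compound exposure of THP-1 cells; compounds (final up to 57.5 uM) added 1 h before LPS (250 ng/mL) and ATP (1.25 mM) stimulation; lower signal means less secretion.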
DT40 TDP1 CPT – growth inhibition of DT40 Tdp1-/-;hTDP1 cells with camptothecin (screen for TDP1 inhibitors); chicken DT40 Tdp1-/-;hTDP1 cells + 20 nM CPT, ATP luminescence, 48 h; Potency, µM (top dose mostly 46.2 µM), for the others: at the highest dose activity change, negative = growth inhibition, hits mostly inhibitors; 12% of 420,000 active; AID 686979; further: potency means the concentration at half of the fitted maximal effect; nearly all actives have a fitted effect of over 55% in size
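Cell growth measured by CellTiter-Glo luminescence after a minimum 48 h, 37 C compound exposure with 20 nM CPT in Tdp1-knockout DT40 cells stably expressing hTDP1, seeded 400/well; qHTS titration format.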
Active calls of the source: *; u = inconclusive; x = no result shown; ! = not confirmed by another sample; [ ] = another dose, or the depositor's remark. Unless noted, the call rests on the fitted dose curve; in most records, active means well fitted curve in the direction sought with a large enough effect; inconclusive means small, poorly fitted or top-dose-only effect, or another doubt; inactive means no such curve, though single readings can be large; an effect the other way counts as inactive or inconclusive. Unless noted, on the % scale 0 is the no-effect control and ±100 the full control effect.

SMILES	DT40 TDP1 no CPT	HT1080 IDH1KD tx	HT1080-NT tox	ALOX12 inh	IL-1B inflam inh	DT40 TDP1 CPT
Cc1ccc2c(=O)cc(C(=O)Nc3ccc(S(=O)(=O)N4CCCC(C)C4)cc3)oc2c1C (stereo not given)	u	x	x	9.7%	x	u
COc1ccc(CCNC(=O)c2ccc(Br)o2)cc1Br	u	3.0%	9.4%	u	-12.0	23.1µM*
O=C(Cc1cccc(C(F)(F)F)c1)NCc1cccc(Cl)c1	u	-11.9%	1.6%	u	-7.3	-14.2%
Nc1nc(SCC(=O)c2c(N)n(C3CC3)c(=O)[nH]c2=O)n[nH]1	1.1%	14.4%	6.9%	u	-9.9	-4.0%
N#C/C(=C/c1ccc(Cl)cc1)C(=O)OCC(=O)N1CCOCC1	x	x	x	-1.0%	x	x
O=C(CNC(=O)c1ccccc1)N/N=C/C=C/c1ccccc1	-4.7%	7.9%	6.4%	0.0%	-17.1	-11.2%
O=C(c1ccc(C(F)(F)F)cc1)N1CCC12Cc1ccccc1NC2=O (stereo not given)	x	x	x	15.8%	x	x
CC(C)Cn1[nH]c2c3c(ccc2c1=O)C(=O)c1ccccc1C3=O	16.4µM*	-17.5%	u	x	-7.4	23.1µM*
COc1ccc(Nc2nc(C(=O)OCC(=O)c3ccc(F)cc3)cs2)cc1	x	x	x	4.3%	x	x
O=C(NCc1ccco1)C1Cc2ccccc2CN1S(=O)(=O)c1ccccc1F (stereo not given)	u	5.6%	11.1%	u	u	18.4µM*
COc1cccc(/C=C/c2nc(C#N)c(N3CCCCC3)o2)c1	23.1µM*	x	x	0.0%	x	20.6µM*
COc1ccc(OC)c(NC(=O)c2cnc(N3CCCCC3)c3ccccc23)c1	8.2µM*	x	x	u	x	10.3µM*
Cn1c(NCc2ccccc2F)nc2cc(-c3ccccc3)sc2c1=O	20.6µM*	-20.9%	u	-2.0%	-17.0	18.4µM*
O=C(NCc1ccccc1)NCC1(c2ccccc2)CC1	x	x	x	8.9%	x	x
C/C(=N\NC(=O)c1ccccc1O)c1c(O)cc(C)oc1=O	u	10µM*	u	27.2%	69.5	u
COCCNc1nc2c(c(=O)n(C)c(=O)n2C)n1Cc1ccc(Cl)cc1Cl	x	x	x	3.4%	x	x
COC(=O)C1=C(C)N=C2SCCC(=O)N2C1c1ccc(OCc2ccccc2)c(OC)c1 (stereo not given)	u	x	x	-25.2%	x	u
Nc1[nH]c(C(=O)c2ccc(Br)cc2)c(-c2ccc(Br)cc2)c1C(=O)NCCc1c[nH]c2ccccc12	18.4µM*	u	u	-49.2%	9.7	u
CCCN(CC#N)CC(=O)NC(=O)NC1CC1	x	x	x	-47.4%	x	x
COc1ccc(CN2C=C(C(=O)OCc3noc(-c4cccc(OC)c4)n3)C(C)=NS2(=O)=O)cc1	x	x	x	-5.1%	x	x
CCCCN(CCCC)S(=O)(=O)c1ccc(C(=O)Nc2nnc(CSC)o2)cc1	9.2µM*	u	-10.7%	0.0%[57.4 µM]	63.1	14.6µM*
O=C(CN1CCCCC1)Nc1ccc(S(=O)(=O)c2ccc(NC(=O)CN3CCCCC3)cc2)cc1	13µM*	-0.3%	-1.3%	1.6%	10.6	16.4µM*
COc1ccc(CN(C)Cc2ccoc2)cc1OCC(O)CN1CCCCC1 (stereo not given)	x	x	x	0.7%	x	x
O=C(CCCc1nc2ccccc2s1)NC1CCCCC1	x	x	x	15.9%	x	x
CC(=O)c1ccc(N2C(=O)N(Cc3ccccc3C#N)c3ccccc3S2(=O)=O)cc1	u	x	x	-0.7%	x	16.4µM*
SMILES	DT40 TDP1 no CPT	HT1080 IDH1KD tx	HT1080-NT tox	ALOX12 inh	IL-1B inflam inh	DT40 TDP1 CPT
COc1cccc(C(=O)Nc2ccccc2N2CCN(C(=O)c3ccccc3)CC2)c1	20.6µM*	-1.7%	1.0%	3.6%	-22.8	u
COC(=O)COc1ccc(NS(=O)(=O)c2cccc([N+](=O)[O-])c2)cc1	2.5%	-14.9%	-3.7%	-11.6%	-151.7*	2.2%
O=C(Nc1ccccn1)c1cc(-c2ccc(Cl)s2)nc2ccccc12	u	-18.7%	-18.2%	2.4%	12.4	u
CC1CCN(CCOCCSc2ccc(Cl)cc2)CC1	18.4µM*	-29.2%	u	u	-12.0	u
COc1cc2c(cc1OC)C(C[C@H]1CN(C(=O)C(=O)O)CC[C@H]1CC(=O)O)=NCC2	x	x	x	12.9%[176 µM]	x	x
COc1ccc(OC)c(CNC(=O)C2Cn3cccc3C(=O)N2)c1 (stereo not given)	x	x	x	22.4%	x	x
O=C(CCc1ncc(-c2ccc(F)cc2)o1)Nc1ccccc1N1CCOCC1	x	x	x	14.0%	x	x
COC(CN(C)C(C(=O)NC1CCCCC1)c1ccccc1)OC (stereo not given)	-7.8%	13.2%	18.0%	63.0%	-0.3	-0.3%
Cc1cc(C(=O)Nc2ccccc2N2CCOCC2)no1	4.2%	1.2%	3.3%[9.24 µM]	16.2%	-1.1	-4.0%
Cc1ccc(S(=O)(=O)CCC(=O)OCn2nnc3ccccc3c2=O)cc1	u	-1.3%	0.5%	-7.3%	2.6	u
O=C(Nc1ccc(-c2nnc3n2CCCC3)cc1)c1ccc2c(c1)OCO2	x	x	x	5.8%	x	x
CCc1ccc(CNC(=O)c2ccc3c(c2)NC(=O)C(N2CCOCC2)S3)cc1 (stereo not given)	-57.0%	-29.2%	u	-14.3%	-6.4	23.1µM*
Cc1cc(Cl)nc2ccccc12	-2.6%	x	x	x	x	3.5%
CC1COc2c(N3CCN(C)CC3)c(F)cc3c(=O)c(C(=O)O)cn1c23 (stereo not given)	13µM*!	6.1%	0.9%	-9.3%[57.4 µM]	-21.1	20.6µM*!
CCc1ccc(C(=O)Nc2ccc3oc(C)nc3c2)cc1	x	x	x	-21.6%	x	x
Cn1c(N)c(C(=O)CCl)c(=O)n(C)c1=O	u	6.1%	3.7%	u	u	7.31µM*
CCN1C(=O)/C(=C\c2cccs2)C(C(=O)OC)=C1C	u	-9.3%[9.24 µM]	-20.4%	0.0%	-27.9	0.5%
CCOC(=O)c1c(NC(=O)C(Sc2ccccc2)c2ccccc2)sc(C(=O)N(C)C)c1C (stereo not given)	16.4µM*	u	-4.3%	2.4%	-24.9	u
O=C(CSc1nnc2n(C3CCCC3)c(=O)c3ccccc3n12)N1CCCCCC1	23.1µM*	-24.3%	-19.6%	-10.7%	-10.3	20.6µM*
CCn1c(=O)c2cc(C(=O)N(CCCOC(C)C)Cc3ccco3)sc2c2ccccc21	20.6µM*	x	x	-17.3%	x	u
O=S(=O)(c1cccc2c(S(=O)(=O)N3CCCC3)cccc12)N1CCCC1	16.4µM*	7.7%	4.7%	10.3%	6.9	u
CC1(C)CC(Nc2cc(C(=O)N3CCOCC3)c3ccccc3n2)CC(C)(C)N1	x	x	x	0.0%	x	x

Screening data as filed in PubChem BioAssay.
